Measurements as given in PubChem BioAssay AID504690 (Sanford-Burnham Center for Chemical Genomics, 2011).
Among all 350,000 compounds or so, about 2,700 (0.77%) were called active. Many of the other results were omitted from the sample, so actives are more common in it than they were. Unmarked numbers belong to inactive results.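 Rule for the calls: active = inhibition reaching at least a set limit at 20 µM in the primary screen (cut at about 59% in these data); inactive = the rest.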

These compounds were tested on glucose-6-phosphate dehydrogenase-6-phosphogluconolactonase (Plasmodium falciparum 3D7) (assay: inhibition of malaria parasite G6PD (PfGluPho) – biochemical, fluorescence intensity, uHTS, primary screen (AID 504690;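 note: 0% = DMSO wells with substrate and 100% = DMSO wells lacking glucose-6-phosphate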)). Conditions: PfGluPho enzyme, NADPH resazurin-diaphorase fluorescence; at 20 µM; active compounds read high.

SMILES | inhibition
O=C1CSC(=S)N1/N=C/c1ccc(O)c([N+](=O)[O-])c1 | 18.4%
Cc1ccc(-n2c(-c3ccc(Cl)cc3)n[nH]c2=S)cc1 | 39.8%
CC(=O)Nc1ccc(C=Cc2ccc([N+](=O)[O-])cc2)cc1 | 14.2%
COc1ccc(Nc2cc(Sc3ccc(OC)cc3)ncn2)cc1 | 77.5% (active)
O=[N+]([O-])c1ccc(C=Nc2ccc(Cl)cc2Cl)s1 | 76.4% (active)
Cc1c(NC(=O)CSc2cccc3cccnc23)c(=O)n(-c2ccccc2)n1C | 6.71%
O=C(O)C1CCN(c2ccc([N+](=O)[O-])cc2[N+](=O)[O-])CC1 | -6.12%
COc1ccc(C(=O)Nc2ccccc2C(=O)N/N=C/c2ccc(O)c(OC)c2)cc1 | 63.8% (active)
O=C(COc1ccc([N+](=O)[O-])cc1Cl)Nc1ccc2[nH]c(=O)[nH]c2c1 | 13.1%
O=C(COc1ccccc1)Nc1ccc(F)cc1 | -2.38%
Cc1ccc(NC(=O)C2CCC(C(C)(C)C)CC2)cc1S(=O)(=O)N1CCOCC1 (configuration not stated) | 30.1%
CSc1ccc(S(=O)(=O)N2CCC(C(=O)NCc3ccncc3)CC2)cc1 | -30.2%
CCOC(=O)C1=C(C)c2ccccc2OC1C(=O)OCC (configuration not stated) | 4.58%
Cc1ccc(OCC(=O)Nc2ccccc2Sc2ccc(Cl)cc2)c([N+](=O)[O-])n1 | 99.2% (active)
FC(F)(F)c1ccc2c3n(nc2c1)CCN=C3c1ccc(Cl)cc1 | 21.6%
CN(C)c1cccc(C(=O)N2CCC(n3nccc3NC(=O)C3CCOC3)CC2)c1 (configuration not stated) | 3.81%
O=C(O)C(=Cc1ccc([N+](=O)[O-])cc1)CCc1ccccc1 | -27.5%
Cc1cc(N=Nc2ccc3ccccc3c2)ccc1O | 0.29%
O=C(CSc1cccc2cccnc12)N/N=C/c1cccnc1 | 63.5% (active)
CC(=O)Nc1ccc2c3c(ccc([N+](=O)[O-])c13)CC2 | 1.79%
Cc1cc(C)n(Cc2cnc(N3CCOCC3)s2)n1 | 2.1%
CC(C)(C)c1cc2cccnc2n1Cc1ccccc1 | 2.96%
N#Cc1c(N)sc2c1CCN(C(=O)OCc1ccccc1)C2 | 42.3%
C=CCOc1ccc(Cl)cc1CNCCCN1CCOCC1 | -22.9%
CCOc1ccc(NS(=O)(=O)c2ccc(C(=O)NCC3CCCO3)cc2)cc1 (configuration not stated) | 9.67%
C#CCOCCOCCOCCNc1nc(N2CCN(C(=O)Cn3cc(CCO)nn3)CC2)nc(N2CCN(C(=O)[C@H](CCCCN)n3cc(CCCC)nn3)CC2)n1 | 6.73%
CCOC(=O)C(NC(=O)CC(C)C)(Nc1sc2c(c1C(N)=O)CCCC2)C(F)(F)F (configuration not stated) | -8.45%
